# The supplement of paper PMC10849652
# About 7,900 targets were measured; listed, in parts, are those with a hit and a random draw of the rest. About 0.6% of all pairs of compound and target were hits. A number with no mark means an inactive call.
# Key:
# Experiment in all cases: log2 fold change, soluble protein after heating vs DMSO (PISA); higher = thermal stabilisation; K562 cells, 10 uM, 30 min; active = over 0.2 and 3.5 SD of the protein, either way, in both replicates (recomputed)
# [1] = compound: CS(=O)(=O)c1ccc(-c2cnc(N)c(C(=O)Nc3ccccc3)n2)cc1
# Outline: (§1)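 Quantification of soluble protein used TMTpro 16plex LC-MS/MS, with channel sums equalised. Samples were the supernatant after 21,000xg for 90 min of pooled aliquots from K562 cells (2×10^6 cells/mL) treated with 10 μM compound for 30 min, heated for 3 min over 48°C-58°C, and extracted in PBS with 0.5% NP-40 at 4°C. Values, from duplicates, describe thermal stability against control samples on a log2 fold-change scale.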
# [2] = compound: C[C@@H](Oc1cc(-c2cnn(C3CCNCC3)c2)cnc1N)c1c(Cl)ccc(F)c1Cl [crizotinib]
# Outline: as §1
# [3] = compound: C[C@@H]1COCCN1C2=NC(=NC(=C2)C3(CC3)S(=O)(=O)C)C4=C5C=CNC5=CC=C4
# Outline: as §1
# [4] = compound: C[C@H](C1=CC=C(C=C1)C(=O)NC2=C3C=CNC3=NC=C2)N
# Outline: as §1
# [5] = compound: C[C@H](Nc1ncnc2nc[nH]c12)c1cc2cccc(Cl)c2c(=O)n1-c1ccccc1 [duvelisib]
# Outline: as §1
# [6] = compound: Cc1cc(Nc2cc(CN3CCOCC3)c3nc(C)c(Cc4ccc(Cl)cc4F)n3n2)n[nH]1 [gandotinib]
# Outline: as §1
# [7] = compound: Cc1cc(Nc2cc(N3CCN(C)CC3)nc(Sc3ccc(NC(=O)C4CC4)cc3)n2)n[nH]1 [tozasertib]
# Outline: as §1
# [8] = compound: Cc1cc(SCc2sc(-c3ccc(C(F)(F)F)cc3)nc2C)ccc1OCC(=O)O
# Outline: as §1
# [9] = compound: Cc1ccc(-n2nc(C(C)(C)C)cc2NC(=O)Nc2ccc(OCCN3CCOCC3)c3ccccc23)cc1 [doramapimod]
# Outline: as §1
# [10] = compound: Cc1ccc(C(=O)N(CCCN)[C@@H](c2nc3cc(Cl)ccc3c(=O)n2Cc2ccccc2)C(C)C)cc1 [ispinesib]
# Outline: as §1
# Chain of UniProt Q86X83 (Q86X83 whole entry, looked up): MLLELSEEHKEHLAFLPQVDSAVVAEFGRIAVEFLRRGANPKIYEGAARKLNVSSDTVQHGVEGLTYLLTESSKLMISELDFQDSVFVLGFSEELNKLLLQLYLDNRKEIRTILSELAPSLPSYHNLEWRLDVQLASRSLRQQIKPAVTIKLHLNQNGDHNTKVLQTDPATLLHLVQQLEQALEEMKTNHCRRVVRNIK
# Chain of UniProt A6NHX0 (A6NHX0 whole entry, looked up): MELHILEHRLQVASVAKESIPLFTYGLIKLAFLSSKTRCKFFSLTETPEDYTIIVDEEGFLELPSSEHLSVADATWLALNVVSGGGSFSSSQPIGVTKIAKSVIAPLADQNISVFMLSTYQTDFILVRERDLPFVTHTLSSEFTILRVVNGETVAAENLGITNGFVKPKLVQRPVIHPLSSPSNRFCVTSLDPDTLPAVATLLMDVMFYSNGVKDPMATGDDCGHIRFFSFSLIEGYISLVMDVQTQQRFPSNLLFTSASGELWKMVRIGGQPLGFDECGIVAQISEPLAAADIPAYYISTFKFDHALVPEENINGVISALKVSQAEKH
# Chain of UniProt Q96KP4 (Q96KP4 whole entry, looked up): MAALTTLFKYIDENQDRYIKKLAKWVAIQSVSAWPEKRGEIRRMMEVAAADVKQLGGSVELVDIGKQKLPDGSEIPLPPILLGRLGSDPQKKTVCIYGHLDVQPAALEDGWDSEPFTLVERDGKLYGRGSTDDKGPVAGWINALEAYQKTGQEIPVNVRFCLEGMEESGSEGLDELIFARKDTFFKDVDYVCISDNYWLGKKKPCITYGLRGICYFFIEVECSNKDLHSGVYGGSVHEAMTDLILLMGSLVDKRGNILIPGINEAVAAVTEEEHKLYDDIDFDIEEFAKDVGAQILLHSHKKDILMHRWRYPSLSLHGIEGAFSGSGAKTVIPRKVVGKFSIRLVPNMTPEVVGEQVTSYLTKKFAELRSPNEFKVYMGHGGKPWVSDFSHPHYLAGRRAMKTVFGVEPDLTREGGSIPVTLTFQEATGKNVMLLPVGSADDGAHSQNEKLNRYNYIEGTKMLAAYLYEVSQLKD
# Chain of UniProt O75976 (O75976 whole entry, looked up): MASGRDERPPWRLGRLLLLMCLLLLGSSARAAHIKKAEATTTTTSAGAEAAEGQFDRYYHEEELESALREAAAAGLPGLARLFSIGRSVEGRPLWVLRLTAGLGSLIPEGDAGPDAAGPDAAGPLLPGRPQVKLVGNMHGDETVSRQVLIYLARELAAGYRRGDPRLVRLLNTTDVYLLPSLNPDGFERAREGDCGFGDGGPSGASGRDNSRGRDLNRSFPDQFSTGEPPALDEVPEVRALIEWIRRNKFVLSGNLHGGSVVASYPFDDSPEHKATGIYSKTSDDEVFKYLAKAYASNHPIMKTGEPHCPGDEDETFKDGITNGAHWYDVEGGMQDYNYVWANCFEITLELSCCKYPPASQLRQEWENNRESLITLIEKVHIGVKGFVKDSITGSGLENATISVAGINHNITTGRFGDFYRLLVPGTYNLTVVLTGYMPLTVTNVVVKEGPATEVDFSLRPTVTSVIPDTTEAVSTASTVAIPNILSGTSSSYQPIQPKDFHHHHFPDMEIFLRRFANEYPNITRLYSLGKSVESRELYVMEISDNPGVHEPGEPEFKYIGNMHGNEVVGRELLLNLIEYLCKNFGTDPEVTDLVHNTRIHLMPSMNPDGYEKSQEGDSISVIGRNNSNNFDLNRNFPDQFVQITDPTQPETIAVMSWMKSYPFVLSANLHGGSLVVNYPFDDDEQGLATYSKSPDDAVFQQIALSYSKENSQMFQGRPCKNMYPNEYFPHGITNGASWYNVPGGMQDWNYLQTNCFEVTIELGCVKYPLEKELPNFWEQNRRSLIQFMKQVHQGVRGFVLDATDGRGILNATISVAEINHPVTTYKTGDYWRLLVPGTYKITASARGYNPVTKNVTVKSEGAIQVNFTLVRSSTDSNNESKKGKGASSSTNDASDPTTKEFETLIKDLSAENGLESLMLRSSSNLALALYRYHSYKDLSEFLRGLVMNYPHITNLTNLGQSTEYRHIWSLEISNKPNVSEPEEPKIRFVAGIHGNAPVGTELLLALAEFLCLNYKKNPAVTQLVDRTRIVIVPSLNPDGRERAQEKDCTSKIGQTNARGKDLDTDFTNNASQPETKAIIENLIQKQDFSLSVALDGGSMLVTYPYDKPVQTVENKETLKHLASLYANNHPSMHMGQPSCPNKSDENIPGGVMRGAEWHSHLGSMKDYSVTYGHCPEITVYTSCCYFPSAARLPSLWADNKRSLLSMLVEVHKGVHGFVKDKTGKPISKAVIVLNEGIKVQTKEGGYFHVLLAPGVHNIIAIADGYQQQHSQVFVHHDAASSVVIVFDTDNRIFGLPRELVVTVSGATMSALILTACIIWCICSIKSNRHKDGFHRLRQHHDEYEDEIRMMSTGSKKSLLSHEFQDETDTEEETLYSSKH
# Chain of UniProt Q16630 (Q16630 whole entry, looked up): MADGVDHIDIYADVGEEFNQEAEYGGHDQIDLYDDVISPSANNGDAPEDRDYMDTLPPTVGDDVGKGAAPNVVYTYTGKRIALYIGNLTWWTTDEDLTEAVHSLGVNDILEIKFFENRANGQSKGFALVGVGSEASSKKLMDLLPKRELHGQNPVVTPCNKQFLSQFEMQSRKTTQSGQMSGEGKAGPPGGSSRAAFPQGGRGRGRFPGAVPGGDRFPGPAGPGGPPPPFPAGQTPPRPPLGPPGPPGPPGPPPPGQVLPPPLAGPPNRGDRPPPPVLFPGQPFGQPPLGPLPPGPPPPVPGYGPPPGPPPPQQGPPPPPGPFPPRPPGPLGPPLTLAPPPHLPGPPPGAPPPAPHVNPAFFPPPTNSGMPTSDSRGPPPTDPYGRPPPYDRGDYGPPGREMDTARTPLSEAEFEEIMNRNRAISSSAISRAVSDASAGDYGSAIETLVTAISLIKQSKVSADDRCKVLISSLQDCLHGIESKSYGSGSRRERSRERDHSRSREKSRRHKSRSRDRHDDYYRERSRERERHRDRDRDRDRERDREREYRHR
# Chain of UniProt P51946 (P51946 whole entry, looked up): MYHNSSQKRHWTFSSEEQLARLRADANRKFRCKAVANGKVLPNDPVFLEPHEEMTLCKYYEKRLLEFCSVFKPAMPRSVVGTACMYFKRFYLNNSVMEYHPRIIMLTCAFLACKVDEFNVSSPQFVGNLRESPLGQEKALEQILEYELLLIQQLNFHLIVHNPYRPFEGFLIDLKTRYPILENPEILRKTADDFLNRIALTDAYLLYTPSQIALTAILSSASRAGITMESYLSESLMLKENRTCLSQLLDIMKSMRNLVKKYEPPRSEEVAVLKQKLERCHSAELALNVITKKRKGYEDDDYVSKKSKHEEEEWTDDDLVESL
# Chain of UniProt P21964 (P21964 whole entry, looked up): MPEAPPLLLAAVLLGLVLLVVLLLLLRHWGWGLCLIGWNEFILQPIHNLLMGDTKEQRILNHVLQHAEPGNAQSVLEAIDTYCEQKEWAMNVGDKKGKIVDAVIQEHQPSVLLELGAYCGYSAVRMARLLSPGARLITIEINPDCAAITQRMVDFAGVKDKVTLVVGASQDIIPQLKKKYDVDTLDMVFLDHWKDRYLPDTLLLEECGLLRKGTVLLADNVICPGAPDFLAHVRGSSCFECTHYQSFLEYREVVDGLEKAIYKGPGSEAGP
# Chain of UniProt Q5JTJ3 (Q5JTJ3 whole entry, looked up): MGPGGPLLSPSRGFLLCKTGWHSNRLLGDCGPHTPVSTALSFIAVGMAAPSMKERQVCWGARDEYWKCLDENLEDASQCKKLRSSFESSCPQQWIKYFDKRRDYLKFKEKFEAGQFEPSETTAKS
# Chain of UniProt Q86X95 (Q86X95 whole entry, looked up): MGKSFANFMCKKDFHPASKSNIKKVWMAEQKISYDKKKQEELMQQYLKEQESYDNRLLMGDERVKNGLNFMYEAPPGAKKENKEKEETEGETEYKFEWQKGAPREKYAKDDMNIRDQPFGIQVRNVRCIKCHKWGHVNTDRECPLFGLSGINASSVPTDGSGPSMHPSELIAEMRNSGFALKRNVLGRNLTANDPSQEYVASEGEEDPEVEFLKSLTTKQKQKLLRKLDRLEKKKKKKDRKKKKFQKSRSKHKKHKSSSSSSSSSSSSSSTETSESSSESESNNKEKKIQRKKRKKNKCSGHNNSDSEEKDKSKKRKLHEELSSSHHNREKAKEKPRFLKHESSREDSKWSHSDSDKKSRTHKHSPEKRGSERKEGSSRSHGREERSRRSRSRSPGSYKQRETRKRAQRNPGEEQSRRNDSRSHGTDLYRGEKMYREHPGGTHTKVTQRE
# Chain of UniProt P50750 (P50750 whole entry, looked up): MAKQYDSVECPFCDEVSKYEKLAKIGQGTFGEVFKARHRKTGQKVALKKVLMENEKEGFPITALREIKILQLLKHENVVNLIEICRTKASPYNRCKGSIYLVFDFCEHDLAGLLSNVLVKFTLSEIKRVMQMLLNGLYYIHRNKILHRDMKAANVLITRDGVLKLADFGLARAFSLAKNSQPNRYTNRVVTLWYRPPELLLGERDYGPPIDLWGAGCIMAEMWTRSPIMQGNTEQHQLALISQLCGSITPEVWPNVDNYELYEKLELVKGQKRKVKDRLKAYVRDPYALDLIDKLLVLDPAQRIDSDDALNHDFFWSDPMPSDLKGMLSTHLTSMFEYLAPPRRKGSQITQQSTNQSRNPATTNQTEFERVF
# Chain of UniProt Q13137 (Q13137 whole entry, looked up): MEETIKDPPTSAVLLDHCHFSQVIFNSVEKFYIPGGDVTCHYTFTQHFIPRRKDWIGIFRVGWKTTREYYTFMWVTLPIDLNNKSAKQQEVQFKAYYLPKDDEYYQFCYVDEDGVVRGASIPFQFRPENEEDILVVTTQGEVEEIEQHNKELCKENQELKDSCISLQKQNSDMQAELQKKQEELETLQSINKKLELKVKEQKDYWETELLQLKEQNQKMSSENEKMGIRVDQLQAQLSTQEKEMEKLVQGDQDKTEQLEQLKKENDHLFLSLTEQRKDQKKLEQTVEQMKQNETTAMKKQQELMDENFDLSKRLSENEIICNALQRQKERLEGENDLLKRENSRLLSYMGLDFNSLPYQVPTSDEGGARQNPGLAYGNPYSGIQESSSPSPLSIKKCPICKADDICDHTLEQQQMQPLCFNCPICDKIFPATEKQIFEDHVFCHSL
Target,log2 fold change [1],log2 fold change [2],log2 fold change [3],log2 fold change [4],log2 fold change [5],log2 fold change [6],log2 fold change [7],log2 fold change [8],log2 fold change [9],log2 fold change [10]
CDAN1 (UniProt Q8IWY9),0.058,0.024,0.175,0.066,0.025,-0.054,-0.098,0.008,0.034,-0.02
COMT (UniProt P21964),0.04,0.352 (active),0.053,-0.081,0.109,0.031,-0.028,0.02,0,0.235 (active)
CPSF1 (UniProt Q10570),-0.015,-0.021,-0.185,0.048,0.064,-0.068,-0.032,0.161,0.09,0.036
COX5B (UniProt P10606),-0.07,0.186,0.081,-0.169,0.124,0.218,0.077,-0.001,0.022,0.265
CLCN3 isoform 2 (UniProt P51790),-0.008,-0.074,0.09,-0.142,0.015,0.02,0.002,-0.011,0.009,-0.25
CNDP2 (UniProt Q96KP4),0.03,-0.061,0.102,-0.067,0.02,0.072,-0.02,0.015,0.018,-0.099
CCDC9 (UniProt Q9Y3X0),-0.046,0.016,-0.063,0.105,-0.04,0.194,-0.083,-0.012,-0.008,-0.215
CASTOR2 (UniProt A6NHX0),-0.053,0.045,0.088,-0.022,0.075,-0.018,-0.113,0.008,0.037,0.018
CBS (UniProt P35520),-0.024,0.044,0.023,-0.054,0.027,-0.033,-0.032,-0.031,-0.076,-0.019
CASP2 (UniProt P42575),0.004,-0.062,0.023,-0.002,0.061,-0.071,0.083,0.05,0.077,0.039
CDK9 isoform 2 (UniProt P50750),-0.017,-0.103,-0.075,0.189,-0.076,-0.054,-0.031,0.03,0.066,-0.013
CALCOCO2 isoform 4 (UniProt Q13137),0.026,-0.355 (active),-0.106,0.024,0.042,0.071,0.115,-0.037,-0.002,-0.262
COMMD2 (UniProt Q86X83),-0.048,-0.13,0.102,0.037,0.097,-0.029,0.082,-0.018,-0.012,0.014
C9orf72 (UniProt Q96LT7),0.058,-0.134,-0.024,-0.048,0.008,-0.313 (active),-0.019,0.057,0.01,0.04
CPD (UniProt O75976),0,-0.294 (active),0.002,0.019,0.036,0.033,-0.036,-0.01,0.028,-0.174
CCAR2 isoform 2 (UniProt Q8N163),-0.037,0.024,0.046,0.011,-0.001,-0.093,0.103,0.169,-0.009,-0.063
COA6 isoform 2 (UniProt Q5JTJ3),0.026,-0.001,-0.07,-0.155,0.068,0.082,0.109,0.159,0,0.035
CCNH (UniProt P51946),-0.033,0.033,0.048,-0.031,0.037,0.013,0.046,-0.01,-0.086,0.098
CASP3 (UniProt P42574),0.017,0.036,-0.059,-0.057,-0.025,-0.019,-0.036,-0.05,-0.022,-0.004
CPSF6 isoform 2 (UniProt Q16630),-0.014,-0.025,0.075,-0.292 (active),-0.004,-0.034,-0.03,-0.012,0.004,0.11
CIR1 (UniProt Q86X95),-0.039,0.03,-0.187,0.544 (active),-0.114,0.295,0,0.015,0.092,-0.063
CDK8 (UniProt P49336),-0.049,-0.029,0.033,0.248,-0.071,-0.13,-0.199,0.155,0.425 (active),0.031
COPS8 (UniProt Q99627),-0.017,0.07,0.13,-0.148,0.096,0.048,0.028,0.054,0.107,0.05
C4A (UniProt P0C0L4),-0.096,0.065,0.088,0.056,0.026,-0.375,-0.056,0.008,-0.153,-0.155
CA8 (UniProt P35219),0.003,-0.008,0.117,-0.06,0.1,-0.064,0.122,0.096,-0.066,0.103
CPQ (UniProt Q9Y646),-0.013,-0.023,-0.001,0.049,-0.113,0.055,0.004,-0.058,0.03,0.011
CTBS (UniProt Q01459),-0.05,-0.166,-0.078,0.04,0.017,-0.078,0.069,-0.018,0.009,-0.092
"CLUH, A0A494C0R8",0.055,-0.575 (active),0.205,0.037,0.646 (active),-0.214,-0.11,-0.031,0.113,-0.028
COCH (UniProt O43405),-0.051,-0.05,-0.033,-0.016,-0.052,0.059,0.154,-0.053,0.052,-0.042
CDK6 (UniProt Q00534),0.062,-0.033,-0.042,-0.004,0.033,-0.009,0.001,-0.012,0.018,0.024
